# Measured values: PMC5540273 (PLoS ONE, 2017)
# System: PHKG1
# Conditions: concentration: 1 μM, replicates: in singlicate; n = 1
# 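Further: KINOMEscan kinase panel screen.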
row,SMILES,%Inh [%]
1,COc1ccc(Nc2nccc(N3CCC(NS(=O)(=O)c4ccc(NC(C)=O)cc4)C3)n2)cc1 (centres unmarked) [GSK1379729],18
2,CCn1c(-c2nonc2N)nc2ccccc21 [SB-693162/GW549034],21
3,COc1cccc(-n2cnc3c(N)ncnc32)c1 [SKF-97416],34
4,O=C(Nc1n[nH]c2nc(-c3ccccc3)c(Cl)cc12)C1CC1 [SB-734909],0
5,Cc1nnc(-c2ccc3ncn(-c4ccc(S(C)=O)cc4)c3c2)o1 (centres unmarked),0
6,CCC(=O)c1c(-c2ccccc2)c2cc(Cl)ccc2c(=O)n1Cc1cc(S(C)(=O)=O)n(CC(F)F)n1,0
7,Cc1ccc(-c2ccc3c(ccc4sc5c(c43)NC[C@@H](C)N=C5N(C)C)n2)cn1,0
8,Cc1nnc(-c2ccc(C)c(-c3ccc(C(=O)O)cc3)c2)o1 [GW608005],2
9,Fc1cccc(CSc2nnc(-c3ccc4c(c3)CCO4)o2)c1,1
10,O=C(NCCNc1ccnc(Nc2ccc(F)cc2)n1)Nc1ccc2c(c1)OCO2 [GSK1379882],8
11,CN(C)c1cc(-c2ccc3c(N)n[nH]c3c2)nc(N)n1 [GSK2219329],0
12,COc1cc2nccc(Nc3cccc(Oc4ccccc4)c3)c2cc1OC.Cl [GW284543],2
13,COc1ccc(-n2cnc3c(N)ncnc32)cc1 [SKF-97236],0
14,CCCNC(=O)Nc1ccc(Oc2ncnc3ccn(C)c23)cc1,0
15,COc1ccc(-c2cc3c(C)nc(N)nc3n([C@H]3CC[C@H](O)CC3)c2=O)cn1,9
16,COc1cc2ncn(-c3cc(OCCCc4ccccc4)c(C(N)=O)s3)c2cc1OC [GSK205189],2
17,CCc1ccc(-c2ccc3c(c2)-c2nn(C)cc2S(=O)(=O)N3C)cc1,0
18,Nc1n[nH]c2ncc(-c3ccccc3)cc12 [SB-517081],0
19,COc1ccc(CNC(=O)NC2CCN(c3ccnc(Nc4ccc(F)cc4)n3)C2)cc1 (centres unmarked) [GSK1379706],7

row,SMILES,%Inh [%]
1,Cc1nn2c(=O)cc(N3CCOCC3)nc2n1Cc1cccc(Cl)c1Cl [GSK2342769],7
2,Cn1c(=O)c(F)c(Nc2ccc(I)cc2F)c2c(=O)n(OC[C@H](O)CO)cnc21,23
3,COC(=O)c1c(-c2ccccc2)c2cc(C)ccc2c(=O)n1Cc1ccccc1,0
4,Nc1ncnc2c1ncn2-c1ccc(Cl)cc1 [AH2635],0
5,COc1cccc(C2=C(N(C)c3ccccc3)C(=O)NC2=O)c1 [SB-334865],0
6,COc1cc(Nc2nccc(N3CCC(NC(=O)C4COc5ccccc5O4)C3)n2)cc(OC)c1OC (centres unmarked) [GSK1379761],12
7,COC(=O)c1c(-c2ccccc2)c2cc(Br)ccc2c(=O)n1Cc1ccc(NC(=O)CCC(=O)O)cc1,0
8,Nc1ncnc2c1ncn2-c1cccc2ccccc12 [SKF-97184],0
9,COc1ccc(-c2cc3c(C)nc(N)nc3n([C@H]3CC[C@H](OCCO)CC3)c2=O)cn1,7
10,CCC(=O)c1c(-c2ccccc2)c2cc(Cl)ccc2c(=O)n1Cc1cc(S(C)(=O)=O)n(CC(N)=O)n1,0
11,Nc1nc(N)c2nc(-c3ccccc3)[nH]c2n1 [SKF-12778],0
12,FC(F)(F)c1ccc(-c2ncn(CCCN3CCOCC3)c2-c2ccncc2)cc1 [SB-217780],1
13,COc1cc(OC)cc(-c2cc3cnc(N)nc3nc2NC(=O)NC(C)(C)C)c1,13
14,O=C(Nc1ccc2c(c1)OCO2)NC1CCN(c2ccnc(NCc3ccc(F)cc3)n2)CC1 [GSK1379859],0
15,O=C(NCc1cccs1)c1cc(C(=O)c2c(Cl)cccc2Cl)c[nH]1 [GW823670],2
16,COc1cc2nccc(Nc3ccc(OCc4ccc(NC(C)=O)cc4)cc3)c2cc1OC.Cl [GW440135],0
17,COc1cc2ncn(-c3cc(OCc4ccncc4Br)c(C(N)=O)s3)c2cc1OC [GW854278],8
18,CCn1c(-c2ccoc2)nc2cnccc21 [SB-733887],0

# System: PHKG2
# Conditions: concentration: 1 μM, replicates: in singlicate; n = 1
row,SMILES,%Inh [%]
1,COc1ccc(Nc2nccc(N3CCC(NS(=O)(=O)c4ccc(NC(C)=O)cc4)C3)n2)cc1 (centres unmarked) [GSK1379729],0
2,CCn1c(-c2nonc2N)nc2ccccc21 [SB-693162/GW549034],16
3,COc1cccc(-n2cnc3c(N)ncnc32)c1 [SKF-97416],0
4,O=C(Nc1n[nH]c2nc(-c3ccccc3)c(Cl)cc12)C1CC1 [SB-734909],7
5,Cc1nnc(-c2ccc3ncn(-c4ccc(S(C)=O)cc4)c3c2)o1 (centres unmarked),0
6,CCC(=O)c1c(-c2ccccc2)c2cc(Cl)ccc2c(=O)n1Cc1cc(S(C)(=O)=O)n(CC(F)F)n1,7
7,Cc1ccc(-c2ccc3c(ccc4sc5c(c43)NC[C@@H](C)N=C5N(C)C)n2)cn1,0
8,Cc1nnc(-c2ccc(C)c(-c3ccc(C(=O)O)cc3)c2)o1 [GW608005],0
9,Fc1cccc(CSc2nnc(-c3ccc4c(c3)CCO4)o2)c1,0
10,O=C(NCCNc1ccnc(Nc2ccc(F)cc2)n1)Nc1ccc2c(c1)OCO2 [GSK1379882],7
11,CN(C)c1cc(-c2ccc3c(N)n[nH]c3c2)nc(N)n1 [GSK2219329],0
12,COc1cc2nccc(Nc3cccc(Oc4ccccc4)c3)c2cc1OC.Cl [GW284543],0
13,COc1ccc(-n2cnc3c(N)ncnc32)cc1 [SKF-97236],0
14,CCCNC(=O)Nc1ccc(Oc2ncnc3ccn(C)c23)cc1,0
15,COc1ccc(-c2cc3c(C)nc(N)nc3n([C@H]3CC[C@H](O)CC3)c2=O)cn1,1
16,COc1cc2ncn(-c3cc(OCCCc4ccccc4)c(C(N)=O)s3)c2cc1OC [GSK205189],20
17,CCc1ccc(-c2ccc3c(c2)-c2nn(C)cc2S(=O)(=O)N3C)cc1,0
18,Nc1n[nH]c2ncc(-c3ccccc3)cc12 [SB-517081],0
19,COc1ccc(CNC(=O)NC2CCN(c3ccnc(Nc4ccc(F)cc4)n3)C2)cc1 (centres unmarked) [GSK1379706],0

row,SMILES,%Inh [%]
1,Cc1nn2c(=O)cc(N3CCOCC3)nc2n1Cc1cccc(Cl)c1Cl [GSK2342769],0
2,Cn1c(=O)c(F)c(Nc2ccc(I)cc2F)c2c(=O)n(OC[C@H](O)CO)cnc21,0
3,COC(=O)c1c(-c2ccccc2)c2cc(C)ccc2c(=O)n1Cc1ccccc1,15
4,Nc1ncnc2c1ncn2-c1ccc(Cl)cc1 [AH2635],0
5,COc1cccc(C2=C(N(C)c3ccccc3)C(=O)NC2=O)c1 [SB-334865],0
6,COc1cc(Nc2nccc(N3CCC(NC(=O)C4COc5ccccc5O4)C3)n2)cc(OC)c1OC (centres unmarked) [GSK1379761],18
7,COC(=O)c1c(-c2ccccc2)c2cc(Br)ccc2c(=O)n1Cc1ccc(NC(=O)CCC(=O)O)cc1,0
8,Nc1ncnc2c1ncn2-c1cccc2ccccc12 [SKF-97184],0
9,COc1ccc(-c2cc3c(C)nc(N)nc3n([C@H]3CC[C@H](OCCO)CC3)c2=O)cn1,0
10,CCC(=O)c1c(-c2ccccc2)c2cc(Cl)ccc2c(=O)n1Cc1cc(S(C)(=O)=O)n(CC(N)=O)n1,0
11,Nc1nc(N)c2nc(-c3ccccc3)[nH]c2n1 [SKF-12778],0
12,FC(F)(F)c1ccc(-c2ncn(CCCN3CCOCC3)c2-c2ccncc2)cc1 [SB-217780],4
13,COc1cc(OC)cc(-c2cc3cnc(N)nc3nc2NC(=O)NC(C)(C)C)c1,0
14,O=C(Nc1ccc2c(c1)OCO2)NC1CCN(c2ccnc(NCc3ccc(F)cc3)n2)CC1 [GSK1379859],0
15,O=C(NCc1cccs1)c1cc(C(=O)c2c(Cl)cccc2Cl)c[nH]1 [GW823670],0
16,COc1cc2nccc(Nc3ccc(OCc4ccc(NC(C)=O)cc4)cc3)c2cc1OC.Cl [GW440135],5
17,COc1cc2ncn(-c3cc(OCc4ccncc4Br)c(C(N)=O)s3)c2cc1OC [GW854278],1
18,CCn1c(-c2ccoc2)nc2cnccc21 [SB-733887],0
